In PubChem BioAssay (EPA / NIEHS) one finds outcome and AC50 data, which are given here for three compounds.

Assay [1] is described as follows: ATG_DR4_LXR_CIS: Attagene CIS-FACTORIAL HepG2 Assay for human Liver X Receptor (LXR), DR4 submotif (AID 2282929). The following applies: HepG2 Attagene DR4 cis-reporter, mRNA transcription; actives raise or lower the signal. A digest of the protocol:
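HepG2 cells were transiently transfected with multiple cis-regulated reporter units and dosed for 24 hours. The DR4 reporter mRNA was quantified by RT-PCR, 6-FAM labelling and capillary electrophoresis. Bidirectional fits used DMSO as baseline.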

Assay [2] deals with Aryl hydrocarbon receptor (Homo sapiens) (UniProt P35869). The experiment in a line: ATG_Ahr_CIS: Attagene CIS-FACTORIAL HepG2 Assay for human Aryl Hydrocarbon Receptor (Ahr) (AID 2282930). The settings on record: HepG2 AhR cis-factorial reporter transcription; actives raise or lower the signal. Summed up:
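Transient MRTU transfection of HepG2 → 24 h compound exposure → total RNA, oligo(dT) RT → PCR, 6-FAM extension, HpaI cut → CE fluorescence. DMSO = baseline; bidirectional curve fit.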

Assay [3] is described as follows: ATG_AP_1_CIS: Attagene CIS-FACTORIAL HepG2 Assay for human Activator Protein 1 (AP-1) (AID 2282931). The following applies: HepG2 Attagene cis-factorial AP-1 reporter mRNA; actives raise or lower the signal. Summed up:
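HepG2 cells transiently transfected with cis-element-driven reporter transcription units, dosed for 24 hours. Reporter mRNA measured by RT-PCR, 6-FAM labelling, HpaI digestion and capillary electrophoresis. Bidirectional fitting against DMSO baseline.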

Assay [4] is described as follows: ATG_AP_2_CIS: Attagene CIS-FACTORIAL HepG2 Assay for human Activator Protein 2 (AP-2) (AID 2282932). The settings on record: HepG2 AP-2 cis-reporter, Attagene transcription factor profiling; actives raise or lower the signal. Summed up:
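Endogenous transcription factor activity is reported through transfected multiplex reporter constructs in HepG2, after 24 h of compound exposure. Transcripts were quantified by RT-PCR and capillary electrophoresis of fluorescent fragments. Bidirectional fit against DMSO.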

Assay [5] is described as follows: ATG_BRE_CIS: Attagene CIS-FACTORIAL HepG2 Assay for human Bone Morphogenetic Protein (BMP) Response Element (BRE) (AID 2282933). The settings on record: HepG2 BMP response element reporter, Attagene transcription factor profiling; actives raise or lower the signal. A digest of the protocol:
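A HepG2 multiplex reporter system measured inducible reporter mRNA 24 h post-dosing. Detection: RT-PCR, 6-FAM primer extension, HpaI digestion, capillary electrophoresis. Activity fitted bidirectionally relative to DMSO.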

The target in assay [6] is Retinoic acid receptor alpha (Homo sapiens) (UniProt P10276). The experiment in a line: ATG_DR5_RAR_CIS: Attagene CIS-FACTORIAL HepG2 Assay for human Retinoic Acid Receptor Alpha (RARE), DR5 submotif (AID 2282934).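 As to AC50: reporter responds to endogenous RAR alpha beta and gamma in HepG2 not RARA alone.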 The following applies: HepG2 Attagene cis-factorial RARE DR5 reporter, mRNA; actives raise or lower the signal. Summed up: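 Transient MRTU transfection of HepG2; 24 h compound treatment; TriZol RNA, oligo(dT) RT, PCR, FAM labelling, capillary electrophoresis. Bidirectional fit vs DMSO. Endogenous TF activity at DR5 RARE.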
Retinoic acid receptor alpha (Homo sapiens), sequence (P10276 whole entry, looked up): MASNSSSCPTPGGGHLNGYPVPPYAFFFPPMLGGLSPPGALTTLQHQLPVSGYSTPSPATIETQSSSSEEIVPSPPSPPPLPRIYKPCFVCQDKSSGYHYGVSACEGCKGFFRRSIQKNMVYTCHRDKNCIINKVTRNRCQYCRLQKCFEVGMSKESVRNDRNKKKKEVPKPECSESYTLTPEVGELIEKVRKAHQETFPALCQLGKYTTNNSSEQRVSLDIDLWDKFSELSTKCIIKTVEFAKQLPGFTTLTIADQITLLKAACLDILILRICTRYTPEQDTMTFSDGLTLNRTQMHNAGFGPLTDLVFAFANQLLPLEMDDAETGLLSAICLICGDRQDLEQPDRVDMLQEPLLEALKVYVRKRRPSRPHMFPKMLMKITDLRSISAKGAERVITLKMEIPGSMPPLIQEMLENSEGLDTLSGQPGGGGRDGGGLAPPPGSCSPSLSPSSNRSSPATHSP

The target of assay [7] is Transcription factor E2F1 (Homo sapiens) (UniProt Q01094). The experiment in a line: ATG_E2F_CIS: Attagene CIS-FACTORIAL HepG2 Assay for human E2F Transcription Factor 1 (AID 2282935). The settings on record: HepG2 Attagene cis-reporter, E2F reporter RNA transcripts; actives raise or lower the signal. Summed up:
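Gain or loss of reporter transcript, fitted against DMSO, reflects E2F1-driven transcription. Transiently transfected HepG2 dosed 24 h before RNA isolation. Quantified by fluorescent RT-PCR products separated by capillary electrophoresis.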

Assay [8] in a line: ATG_E_Box_CIS: Attagene CIS-FACTORIAL HepG2 Assay for human Enhancer Box (E-box) (AID 2282936). The following applies: HepG2 E-box cis-reporter transcription, actives raise or lower the signal. Summed up: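 E-box-driven reporter transcripts measured in transiently transfected HepG2 after 24 h exposure: RNA reverse-transcribed, PCR-amplified, fluorescently labelled, digested and resolved by capillary electrophoresis. Gain or loss relative to DMSO.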

Assay [9] is described as follows: ATG_M_61_CIS: Attagene CIS-FACTORIAL HepG2 Assay for M61 Transcription Factor (Internal Marker) (AID 2282937). The following applies: HepG2 Attagene CIS-FACTORIAL M61 internal marker reporter; actives raise or lower the signal. Summed up: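 HepG2 cells transiently transfected with multiplexed cis-promoter reporter units reporting endogenous transcription factor activity, measured 24 h after dosing. Reporter mRNA quantified by RT-PCR and capillary electrophoresis; bidirectional fit against DMSO baseline.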

Assay [10] is described as follows: ATG_EGR_CIS: Attagene CIS-FACTORIAL HepG2 Assay for human Early Growth Response 1 (EGR1) (AID 2282938). The following applies: HepG2 Attagene CIS-FACTORIAL EGR reporter mRNA; actives raise or lower the signal. A digest of the protocol:
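HepG2 cells transiently transfected with cis-element-driven multiplexed reporter units, dosed for 24 h. EGR1-element reporter mRNA quantified by RT-PCR, 6-FAM labelling, HpaI digestion and capillary electrophoresis; bidirectional fit versus DMSO.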

The nature of assay [11]: ATG_M_19_CIS: Attagene CIS-FACTORIAL HepG2 Assay for M19 Transcription Factor (Internal Marker) (AID 2282939). The following applies: HepG2 Attagene CIS-FACTORIAL M19 internal marker reporter; actives raise or lower the signal. Summed up:
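Chemical-treated HepG2 (24 h) with MRTU constructs; reporter transcripts detected by fluorescent RT-PCR fragment analysis on capillary electrophoresis. Internal background marker, DMSO as baseline.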

Assay [12] is described as follows: ATG_ERE_CIS: Attagene CIS-FACTORIAL HepG2 Assay for Estrogen Response Element (ERE) (AID 2282940). The following applies: HepG2 ERE cis-reporter, Attagene RNA transcript; actives raise or lower the signal. Summed up: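 Human liver cells (HepG2) bearing transiently transfected, promoter-regulated reporter units were exposed 24 h. Reporter mRNA induction was detected by capillary electrophoresis of labelled RT-PCR products and fitted bidirectionally to DMSO.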

The nature of assay [13]: ATG_Ets_CIS: Attagene CIS-FACTORIAL HepG2 Assay for human Erythroblast Transformation Specific (ETS) (AID 2282941). The settings on record: HepG2 ETS cis-reporter transcription, actives raise or lower the signal. Summed up: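 RT-PCR/capillary electrophoresis fluorescence read-out of reporter mRNA; HepG2 transient multi-reporter transfection; 24 h compound exposure; gain or loss of signal fitted bidirectionally relative to DMSO.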

Assay [14] has as its target Hepatocyte nuclear factor 3-beta (Homo sapiens) (UniProt Q9Y261). The experiment in a line: ATG_FoxA2_CIS: Attagene CIS-FACTORIAL HepG2 Assay for human Forkhead box A2 (FOXA2) (AID 2282942). The settings on record: HepG2 cis-reporter transcription factor activity, 24 h; actives raise or lower the signal. A digest of the protocol:
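HepG2 transiently transfected with a multiplexed cis-promoter reporter library read endogenous FOXA2 activity. After 24 h compound exposure, reporter mRNA was quantified by RT-PCR, HpaI digestion and capillary electrophoresis. Bidirectional fit against DMSO.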

Assay [15] in a line: ATG_FoxO_CIS: Attagene CIS-FACTORIAL HepG2 Assay for human Forkhead box O (FoxO) (AID 2282943). The following applies: HepG2 Attagene cis-reporter, FoxO element, mRNA; actives raise or lower the signal. Summed up: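 HepG2, transient MRTU transfection (cis element, endogenous TFs). Dose 24 h. TriZol RNA → oligo(dT) RT → PCR → 6-FAM primer extension → HpaI cut → CE. Gain/loss vs DMSO.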

A short description of assay [16]: ATG_GATA_CIS: Attagene CIS-FACTORIAL HepG2 Assay for human GATA Binding Protein (AID 2282944). The settings on record: HepG2 GATA cis-element reporter, Attagene multiplex mRNA; actives raise or lower the signal. A digest of the protocol:
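Transfected cis-reporter HepG2 cells were treated with chemicals for 24 hours. Total RNA was then converted to cDNA, amplified with reporter-specific primers and analysed by fluorescent capillary electrophoresis, using DMSO-treated wells as baseline.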

Assay [17] can be described thus: ATG_GLI_CIS: Attagene CIS-FACTORIAL HepG2 Assay for human Zinc Finger Protein GLI1 (AID 2282945). The settings on record: HepG2, Attagene cis-factorial reporter mRNA, GLI element; actives raise or lower the signal. Summed up: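 Bidirectional curve fits relative to DMSO, using reporter mRNA levels from RT-PCR plus capillary electrophoresis. Cells were HepG2 transiently carrying cis-regulated reporter constructs, harvested 24 h after dosing.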

Assay [18] can be described thus: ATG_GRE_CIS: Attagene CIS-FACTORIAL HepG2 Assay for human Glucocorticoid Response Elements (GRE) (AID 2282947). The settings on record: HepG2 GRE cis-reporter, Attagene multiplex mRNA; actives raise or lower the signal. Summed up:
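Reporter transcripts read by RT-PCR with capillary electrophoresis fluorescence after a 24 h chemical exposure of HepG2 cells transiently transfected with multiple cis-element reporter units. Gain or loss fitted against DMSO.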

A short description of assay [19]: ATG_ISRE_CIS: Attagene CIS-FACTORIAL HepG2 Assay for human Interferon Regulatory Factor 1 (IRF1) binding to an Interferon-Stimulated Response Element (ISRE) (AID 2282948). The settings on record: HepG2 ISRE cis-reporter (Attagene), mRNA transcription readout; actives raise or lower the signal. A digest of the protocol: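 Read-out: fluorescent RT-PCR products resolved by capillary electrophoresis, reporting endogenous transcription factor activity via ISRE-driven reporter mRNA in transfected HepG2 cells dosed for 24 h; gain or loss fitted relative to DMSO.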

For assay [20], the target named is Bile acid receptor (Homo sapiens) (UniProt Q96RI1). The experiment in a line: ATG_IR1_CIS: Attagene CIS-FACTORIAL HepG2 Assay for human Nuclear Receptor Subfamily 1 Group H Member 4 (NR1H4), IR1 submotif (AID 2282946). The settings on record: IR1 reporter transcription, actives raise or lower the signal. A digest of the protocol: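 HepG2 cells transiently transfected with multiplexed cis-element reporter units read endogenous transcription factor activity. After 24 h compound exposure, reporter mRNA was quantified by RT-PCR, fluorescent labelling, HpaI digestion and capillary electrophoresis; bidirectional fitting versus DMSO baseline.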
Bile acid receptor (Homo sapiens), sequence (Q96RI1 whole entry, looked up): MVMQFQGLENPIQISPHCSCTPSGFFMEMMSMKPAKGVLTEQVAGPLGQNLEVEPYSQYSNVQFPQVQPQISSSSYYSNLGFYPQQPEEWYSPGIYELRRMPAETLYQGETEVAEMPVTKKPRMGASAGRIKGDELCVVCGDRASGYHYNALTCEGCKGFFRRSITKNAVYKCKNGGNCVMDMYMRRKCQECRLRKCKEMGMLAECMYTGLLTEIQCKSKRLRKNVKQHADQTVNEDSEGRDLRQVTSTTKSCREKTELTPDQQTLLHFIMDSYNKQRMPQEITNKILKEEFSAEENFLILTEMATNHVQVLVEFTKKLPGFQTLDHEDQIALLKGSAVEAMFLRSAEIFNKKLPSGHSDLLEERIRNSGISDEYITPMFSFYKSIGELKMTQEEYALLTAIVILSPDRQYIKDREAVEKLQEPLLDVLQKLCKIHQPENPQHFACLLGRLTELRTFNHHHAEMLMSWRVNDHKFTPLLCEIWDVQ

Calls of active or inactive are those of the source. The calls were made as follows: active = hit-call score of the fitted dose curve at least 0.9, where 1 is the maximum; inactive = score below 0.9.

Aryl hydrocarbon receptor (Homo sapiens), sequence (P35869 whole entry, looked up): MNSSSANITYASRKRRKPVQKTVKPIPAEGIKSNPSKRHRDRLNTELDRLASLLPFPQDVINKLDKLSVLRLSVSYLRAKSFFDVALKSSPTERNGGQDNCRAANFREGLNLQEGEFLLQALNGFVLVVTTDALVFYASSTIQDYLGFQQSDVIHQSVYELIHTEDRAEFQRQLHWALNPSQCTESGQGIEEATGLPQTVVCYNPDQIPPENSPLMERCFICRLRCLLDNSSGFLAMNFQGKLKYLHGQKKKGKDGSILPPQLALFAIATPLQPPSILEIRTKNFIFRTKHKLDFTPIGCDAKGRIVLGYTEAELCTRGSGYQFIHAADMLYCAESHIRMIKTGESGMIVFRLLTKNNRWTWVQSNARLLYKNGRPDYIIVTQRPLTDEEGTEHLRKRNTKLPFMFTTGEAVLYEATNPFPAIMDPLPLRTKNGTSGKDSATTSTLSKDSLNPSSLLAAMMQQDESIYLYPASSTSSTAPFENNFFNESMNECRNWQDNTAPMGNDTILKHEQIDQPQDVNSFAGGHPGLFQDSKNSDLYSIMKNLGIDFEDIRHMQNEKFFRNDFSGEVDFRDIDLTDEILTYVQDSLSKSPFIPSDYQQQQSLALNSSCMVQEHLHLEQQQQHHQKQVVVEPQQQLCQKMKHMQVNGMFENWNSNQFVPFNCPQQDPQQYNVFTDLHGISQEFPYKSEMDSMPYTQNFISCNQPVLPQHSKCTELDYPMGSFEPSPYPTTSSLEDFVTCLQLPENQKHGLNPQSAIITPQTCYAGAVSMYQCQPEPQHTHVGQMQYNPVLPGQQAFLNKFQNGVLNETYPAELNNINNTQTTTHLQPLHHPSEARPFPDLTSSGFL
Hepatocyte nuclear factor 3-beta (Homo sapiens), sequence (Q9Y261 whole entry, looked up): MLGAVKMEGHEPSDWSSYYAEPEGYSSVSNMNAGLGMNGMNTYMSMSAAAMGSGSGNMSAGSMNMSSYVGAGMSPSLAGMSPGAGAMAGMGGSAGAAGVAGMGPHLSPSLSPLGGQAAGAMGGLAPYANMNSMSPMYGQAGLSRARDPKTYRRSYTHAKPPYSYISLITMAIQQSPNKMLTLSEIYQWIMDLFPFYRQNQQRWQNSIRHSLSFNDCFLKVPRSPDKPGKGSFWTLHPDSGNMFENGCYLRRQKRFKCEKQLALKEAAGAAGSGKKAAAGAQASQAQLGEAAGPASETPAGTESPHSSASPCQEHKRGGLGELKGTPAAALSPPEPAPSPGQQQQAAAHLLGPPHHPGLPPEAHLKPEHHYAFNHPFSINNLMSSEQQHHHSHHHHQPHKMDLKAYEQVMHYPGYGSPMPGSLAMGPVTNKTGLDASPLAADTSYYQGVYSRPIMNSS
Transcription factor E2F1 (Homo sapiens), sequence (Q01094 whole entry, looked up): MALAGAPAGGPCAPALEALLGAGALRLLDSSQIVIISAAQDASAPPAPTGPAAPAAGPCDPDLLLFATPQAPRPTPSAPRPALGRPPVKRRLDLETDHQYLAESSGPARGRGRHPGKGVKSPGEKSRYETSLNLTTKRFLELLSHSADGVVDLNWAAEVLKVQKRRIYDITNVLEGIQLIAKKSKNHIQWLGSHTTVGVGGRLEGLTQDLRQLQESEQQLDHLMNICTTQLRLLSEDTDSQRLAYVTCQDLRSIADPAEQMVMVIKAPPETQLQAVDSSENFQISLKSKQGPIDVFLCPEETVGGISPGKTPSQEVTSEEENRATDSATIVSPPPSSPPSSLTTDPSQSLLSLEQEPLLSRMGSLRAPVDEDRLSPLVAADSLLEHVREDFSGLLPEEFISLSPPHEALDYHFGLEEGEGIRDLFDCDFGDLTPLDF

For the compound `CCCCOC(=O)COC(=O)c1ccccc1C(=O)OCCCC`, the call in [1], in [2], in assay [3], in [4], in assay [5] and in assay [6] was inactive. Moreover, the compound was classed as inactive in assay [7], in assay [8], in assay [9], in [10], in assay [11] and in assay [12]. For the same compound, the result in assay [13], in [14], in [15], in assay [16], in [17] and in assay [18] was inactive. Also, the compound was called inactive in assay [19].
For `CCCCCCCCCCCCCCC(Br)C(=O)O` (stereo not drawn), the AC50 in assay [1] was 27.4 µM (active); in [3], 173 µM (active); in assay [4], 100 µM (active); in assay [6], 26.9 µM (active); in assay [7], 108 µM (active); in assay [9], 183 µM (active). In addition, the AC50 in assay [10] was 146 µM (active); in assay [11], 183 µM (active); in assay [14], 62.4 µM (active); in assay [17], 137 µM (active); in [18], 159 µM (active). For the same compound, the compound was called inactive in assay [2], in assay [5], in [8], in assay [12], in assay [13] and in assay [15]. The outcome in [16], in [20] and in assay [19] was inactive.
With `CC(=O)C(F)(F)C(F)(F)F`, the call in assay [1], in [2], in assay [3], in [4], in assay [5] and in assay [6] was inactive. The result in [7], in [8], in assay [9], in [10], in [11] and in assay [12] was inactive. For the same compound, the compound was called inactive in [14], in assay [15], in assay [16], in assay [17], in [20] and in assay [18]. Further, the compound was called inactive in [19].

The term AC50 denotes the midpoint of the concentration-response curve, whichever way the signal moves.
